Reference: PubChem BioAssay (NCI)
Compounds without any hit were thinned out: in the full panel of roughly 79,000, 15% have a hit. Cut-off read from the data, not from the text of the source: active = growth inhibition above about 70%; inactive = the rest.

What was measured:
[1] = NCI Yeast Anticancer Drug Screen. Data for the rad50 strain (AID 155);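 note: 0% = growth of vehicle-only cultures of the same strain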; conditions: S. cerevisiae rad50 strain growth inhibition; at 50.0 µM; hits give high values
Summary of the method: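 Genetically altered yeast (DNA repair pathway); compound treatment; growth inhibition vs vehicle ctrl.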

[2] = NCI Yeast Anticancer Drug Screen. Data for the mec2-1 strain (AID 157); conditions: S. cerevisiae mec2-1 strain, at 50.0 µM, hits give high values
Summary of the method: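 Growth inhibition is read against vehicle-treated controls after compound exposure of the mec2-1 yeast strain, which is defective in DNA damage repair or cell cycle control.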

[3] = NCI Yeast Anticancer Drug Screen. Data for the sgs1 mgt1 strain (AID 161);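 note: 0% = growth of cultures given vehicle only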; conditions: S. cerevisiae sgs1 mgt1 strain, at 50.0 µM, hits give high values
Summary of the method: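 Percent growth inhibition was derived by comparing compound-exposed mutant yeast with vehicle-exposed cultures. The strain carries alterations in DNA damage repair.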

[4] = NCI Yeast Anticancer Drug Screen. Data for the cln2 rad14 strain (AID 165);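 note: 0% = growth equal to vehicle treated cultures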; conditions: S. cerevisiae cln2 rad14 strain, at 50.0 µM, hits give high values
Summary of the method: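 Growth inhibition, relative to vehicle-treated controls, is the read-out. The test organism is a yeast strain with defined genetic alterations, cln2 rad14.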

[5] = NCI Yeast Anticancer Drug Screen. Data for the bub3 strain (AID 167); conditions: S. cerevisiae bub3 mutant strain, at 50.0 µM, hits give high values
Summary of the method: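 Yeast carrying a defined mutation is treated with each compound, and growth is compared with that of vehicle-exposed cells to give inhibition.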

[6] = NCI Yeast Anticancer Drug Screen. Data for the mlh1 rad18 strain (AID 175); conditions: S. cerevisiae mlh1 rad18 strain growth inhibition; at 50.0 µM; hits give high values
Summary of the method: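 Cells of a genetically altered yeast strain, deficient in DNA damage repair, were treated with compound. Their growth was then compared with that of vehicle-treated cultures to give inhibition.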

Measured: growth inhibition

CC1=C(C)CC2(CC1)C(=O)C1(CCC(C)=C(C)C1)C2=O (configuration not stated)
inactive: [1] 25.2% | [2] 0.7% | [3] -2.8% | [4] 14.1% | [5] 17% | [6] 15.6%

NC(=S)N/N=C/c1cc([N+](=O)[O-])ccc1O
inactive: [1] 1.95% | [2] -3.4% | [3] 25.9% | [4] 51% | [5] 8.5% | [6] -87.9%

CCCCCC(=O)/C=C/Sc1n[nH]c(=O)[nH]c1=O
inactive: [1] 60.5% | [2] 41.1% | [3] 64.2% | [4] 27.9% | [5] 55% | [6] 62.1%

CCN(CC)N1C(=O)[N+](CC)(CC)N=C1[O-]
inactive: [1] -8.55% | [2] 4.15% | [3] -11.6% | [4] -30.8% | [5] -5.35% | [6] 2.05%

COc1ccc(C(=N)c2ccccc2C)cc1
inactive: [1] 8% | [2] -8.65% | [3] 6.05% | [4] 1.65% | [5] 8.5% | [6] -8.4%

O=c1ccnc2ccc3n[nH][nH]c3c12
inactive: [1] -18.4% | [2] -20.2% | [3] -7.65% | [4] 3.55% | [5] -14.2% | [6] 1.1%

CNC(=O)c1ccccc1S(=O)Cc1ccc(Br)cc1 (configuration not stated)
inactive: [1] -19.1% | [2] -30.2% | [3] -17.6% | [4] 8.35% | [5] 22.7% | [6] -0.95%

C[S+]1Cc2nc3ccccc3n2C1c1c(F)cccc1F (configuration not stated)
inactive: [1] 4.65% | [2] -19.2% | [3] -1.75% | [4] 12.8% | [5] -14.7% | [6] 2.35%

Cn1c(=O)c2nc3sc4c(n3c2n(C)c1=O)C(=O)c1ccccc1C4=O
inactive: [1] -17% | [2] 21.4% | [3] 11.2% | [4] -11.2% | [5] -11% | [6] 25.4%

OC1CCCC2OC2CC1 (configuration not stated)
inactive: [1] 0.4% | [2] 6.55% | [3] -9.5% | [4] 11.7% | [5] 7.25% | [6] 13.9%

NC(C(=O)O)C(F)(F)C(=O)O (configuration not stated)
inactive: [1] 2.45% | [2] -18.7% | [3] -2.7% | [4] -33.1% | [5] -7.3% | [6] -1.15%

CC(C)(N)CNCC(C)(C)N
inactive: [1] 6.9% | [2] -3.65% | [3] -0.2% | [4] -5.8% | [5] -0.45% | [6] -2.1%

COc1c(OC(C)=O)c(OC(C)=O)cc2c1-c1ccc(OC)c(=O)cc1C(NC(C)=O)CC2 (configuration not stated)
inactive: [1] 1.65% | [2] -1.35% | [3] 15.8% | [4] 1.35% | [5] -33.3% | [6] 8.35%

CC(=O)Nc1ccc(S(=O)(=O)O)nc1
inactive: [1] 0.45% | [2] 5.15% | [3] -6.8% | [4] 16.8% | [5] 7.65% | [6] -6.9%

COc1cccc(-c2cc(=O)c3cccnc3[nH]2)c1
inactive: [1] -49.4% | [2] 3.25% | [3] 28.8% | [4] 7.45% | [5] 26.6% | [6] 13.9%

CN1CCCCC1CCO (configuration not stated)
inactive: [1] -1.4% | [2] 6.7% | [3] -11.2% | [4] 15.9% | [5] 3.25% | [6] 14.1%

CN1CCCC(CO)C1 (configuration not stated)
inactive: [1] -10.8% | [2] -10.2% | [3] -7.65% | [4] 6.95% | [5] 7.75% | [6] -5.3%

CC(CN(C)C)C(/C=C/c1ccccc1)=N\Nc1ccccc1 (configuration not stated)
inactive: [1] -5.7% | [2] 23.4% | [3] 7.85% | [4] -6.3% | [5] -2.1% | [6] 3.25%

Cc1ccc(S(=O)(=O)Nc2cccc3c(=O)[nH]cnc23)cc1
inactive: [1] 1.6% | [2] -13.8% | [3] 1.2% | [4] -37.2% | [5] 10.3% | [6] 18.8%

CCc1cc(CCC(=O)Nc2ccccc2[N+](=O)[O-])[nH]c(=S)n1
inactive: [1] -10.6% | [2] -20.8% | [3] 11.3% | [4] 12% | [5] -14.3% | [6] -11.2%

CCOC(=O)/C(F)=C/c1ccc(C)cc1
inactive: [1] 20.6% | [2] -8.55% | [3] 3.85% | [4] 11.1% | [5] 0.15% | [6] 8.4%

CNC(=O)Nc1ccc(C(=O)O)cc1
inactive: [1] 9.2% | [2] 4.35% | [3] 5.35% | [4] -38.1% | [5] 9.8% | [6] 5.2%

Cc1nc2ccccc2c(=O)n1/N=C\c1ccc2c(c1)CCC2
inactive: [1] -1.7% | [2] -5.5% | [3] 15.8% | [4] 18.2% | [5] 23% | [6] 29.1%

CCOC(=O)C(C)(/C=N/NS(=O)(=O)c1ccc(C)cc1)c1ccccc1 (configuration not stated)
inactive: [1] 5.2% | [2] 10.7% | [3] 9.15% | [4] 5.7% | [5] 15.9% | [6] 14.3%

Nc1nc(Cc2ccccc2)c(CCCNc2ccccc2)c(=O)[nH]1
inactive: [1] -4.95% | [2] 5.05% | [3] 6.45% | [4] -74.3% | [5] 1.75% | [6] -12.8%

CN(C)c1cc2ccccc2oc1=O
inactive: [1] 5.3% | [2] -0.75% | [3] -2% | [4] -5.75% | [5] 9% | [6] 6.45%

COc1ccc(/C=c2/s/c(=C(\C#N)c3nc4ccccc4[nH]3)n(-c3ccccc3)c2=O)cc1
inactive: [1] 4% | [2] -15.2% | [3] -6.4% | [4] 13.9% | [5] -17.6% | [6] 13.2%

CC(=O)OCC(CO)(CO)COC(C)=O
inactive: [1] 8.25% | [2] 8.65% | [3] -16.2% | [4] 7.45% | [5] -3.7% | [6] -6.7%

CC(C)(O)/C1=C/C=C/CCCCCCCCCC1
inactive: [1] 13.8% | [2] 14.9% | [3] 50.1% | [4] 5.75% | [5] 14.8% | [6] 16.9%

C=CCCCCCCCCCCCCCCCCC
inactive: [1] -25.9% | [2] -24.1% | [3] -13.3% | [4] 10.4% | [5] -16.1% | [6] -28%

N=C1/C(=C/c2ccco2)C(=O)N=C2SC=NN12
inactive: [1] 7.75% | [2] 19.1% | [3] 13.2% | [4] -9.6% | [5] -5.6% | [6] 20.9%

C=CCCCCCCCCCCCC
inactive: [1] -20.1% | [2] 0% | [3] -20.8% | [4] 0.8% | [5] -21.2% | [6] -0.4%

CCOc1ccc(C(=O)CCC(=O)Nc2ccc(Br)cc2)cc1
inactive: [1] 13.1% | [2] 5.8% | [3] 13.1% | [4] -7.3% | [5] 8.75% | [6] 20.4%

Cc1ccc(S(=O)(=O)N(CCO)CCCO)cc1
inactive: [1] -16.7% | [2] -43.3% | [3] -9.95% | [4] 5.1% | [5] -35.3% | [6] 1.7%

O=C1C(CCCS)C(c2ccccc2)=NN1c1ccccc1 (configuration not stated)
inactive: [1] 54.9% | [2] 3.9% | [3] 18.4% | [4] -12.8% | [5] 0.45% | [6] 39%

O=S(=O)(N/N=C/c1ccncc1)c1ccccc1
inactive: [1] 39.4% | [2] 16.9% | [3] 60.5% | [4] 41.1% | [5] 34.5% | [6] 50.5%

C[N+](C)([O-])CCNC(=O)c1cccc2cc3ccccc3nc12
inactive: [1] -9.8% | [2] -8.9% | [3] -23.5% | [4] 4.3% | [5] 10.2% | [6] -46%
